Test results reported in PubChem BioAssay.
Calls of active or inactive are those of the source.

How the values were obtained:
[1] = tested on: PRMT1 (protein arginine N-methyltransferase 1); assay: PRMT1 binders on small-molecule microarrays, primary screen, biochemical, small-molecule microarray, 635 nm fluorescence (AID 1088); details: small-molecule microarray binding, higher = more signal;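 also: binding of Prmt1 protein to compounds spotted on small-molecule microarray slides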
[2] = yeast growth modulation, basal conditions, primary screen, YJM789 clinical isolate, OD600, 24 h (AID 1089);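 also: growth of clinical yeast isolate S. cerevisiae YJM 789 seeded 1000 cells per well; test concentration not given here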; details: S. cerevisiae YJM789 growth, higher = more signal, called active from +8 up or from −8 down
[3] = fission yeast growth modulation, primary screen, strain 972, OD600, 24 h, no modulator (AID 1090);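 also: basal condition with compound alone and no growth modifier present; test concentration not given here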; details: S. pombe 972 growth, higher = more signal, called active from +8 up or from −8 down
[4] = S. cerevisiae growth modulation with rapamycin, primary screen, strain BY4716, OD600, 96 h (AID 1091); details: higher = more signal, called active from +8 up or from −8 down; also: test concentration not given here
[5] = biological target: Torsin-1A-interacting protein 2 (Homo sapiens) (UniProt Q8NFQ8); assay: LULL1 binders on small-molecule microarray, primary screen, cell lysate, human LULL1 lysate, 635/667 nm fluorescence (AID 1092); details: hLULL1 lysate binding, 635 nm fluorescence, higher = more signal;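 also: probe is lysate of COS7 cells overexpressing human LULL1; score merges per-feature 667 nm fluorescence with signal-to-noise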
Sequence of Torsin-1A-interacting protein 2 (Homo sapiens) (Q8NFQ8 whole entry, looked up): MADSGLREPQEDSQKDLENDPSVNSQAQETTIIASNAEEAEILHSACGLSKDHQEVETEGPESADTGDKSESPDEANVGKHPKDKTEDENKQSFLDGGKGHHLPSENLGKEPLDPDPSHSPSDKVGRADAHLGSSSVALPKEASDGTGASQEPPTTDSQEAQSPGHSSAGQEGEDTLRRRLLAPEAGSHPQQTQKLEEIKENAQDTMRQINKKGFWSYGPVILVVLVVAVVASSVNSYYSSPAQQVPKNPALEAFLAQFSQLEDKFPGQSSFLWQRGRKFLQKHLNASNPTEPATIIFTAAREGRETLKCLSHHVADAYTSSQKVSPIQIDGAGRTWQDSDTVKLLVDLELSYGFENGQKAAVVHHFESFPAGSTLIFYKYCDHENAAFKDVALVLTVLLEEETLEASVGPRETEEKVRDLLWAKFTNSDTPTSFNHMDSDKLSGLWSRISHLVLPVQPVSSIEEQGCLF

[6] = E. coli growth modulation, two-sided OD650, primary screen, E. coli filamentation project, strain DRC41, 24 h (AID 1093); details: OD650, 24 h, higher = more signal, called active from +8 up or from −8 down;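 also: MC1000 strain lacking acrAB efflux and sulA so SOS filamentation is blocked; test concentration not given here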
[7] = small-molecule microarray binders of probe aLefty2, primary screen, biochemical, biotinylated probe, 635/667 nm fluorescence (AID 1094); details: higher = more signal;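 also: score merges spot fluorescence near 667 nm with spot signal-to-noise ratio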
[8] = tested on: Noggin (protein binding on small-molecule microarray); assay: Noggin binders on small-molecule microarray, primary screen, biochemical, 635/667 nm fluorescence (AID 1095); details: 635 nm fluorescence, higher = more signal;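 also: score merges 667 nm feature fluorescence with signal to noise over triplicate slides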
[9] = biological target: Neurogenic locus notch homolog protein 3 (Homo sapiens) (UniProt Q9UM47); assay: NOTCH3 binders on small-molecule microarray, primary screen, biochemical, 635/667 nm fluorescence (AID 1096); details: NOTCH3 binding, 635 nm fluorescence, higher = more signal
Sequence of Neurogenic locus notch homolog protein 3 (Homo sapiens) (Q9UM47 whole entry, looked up): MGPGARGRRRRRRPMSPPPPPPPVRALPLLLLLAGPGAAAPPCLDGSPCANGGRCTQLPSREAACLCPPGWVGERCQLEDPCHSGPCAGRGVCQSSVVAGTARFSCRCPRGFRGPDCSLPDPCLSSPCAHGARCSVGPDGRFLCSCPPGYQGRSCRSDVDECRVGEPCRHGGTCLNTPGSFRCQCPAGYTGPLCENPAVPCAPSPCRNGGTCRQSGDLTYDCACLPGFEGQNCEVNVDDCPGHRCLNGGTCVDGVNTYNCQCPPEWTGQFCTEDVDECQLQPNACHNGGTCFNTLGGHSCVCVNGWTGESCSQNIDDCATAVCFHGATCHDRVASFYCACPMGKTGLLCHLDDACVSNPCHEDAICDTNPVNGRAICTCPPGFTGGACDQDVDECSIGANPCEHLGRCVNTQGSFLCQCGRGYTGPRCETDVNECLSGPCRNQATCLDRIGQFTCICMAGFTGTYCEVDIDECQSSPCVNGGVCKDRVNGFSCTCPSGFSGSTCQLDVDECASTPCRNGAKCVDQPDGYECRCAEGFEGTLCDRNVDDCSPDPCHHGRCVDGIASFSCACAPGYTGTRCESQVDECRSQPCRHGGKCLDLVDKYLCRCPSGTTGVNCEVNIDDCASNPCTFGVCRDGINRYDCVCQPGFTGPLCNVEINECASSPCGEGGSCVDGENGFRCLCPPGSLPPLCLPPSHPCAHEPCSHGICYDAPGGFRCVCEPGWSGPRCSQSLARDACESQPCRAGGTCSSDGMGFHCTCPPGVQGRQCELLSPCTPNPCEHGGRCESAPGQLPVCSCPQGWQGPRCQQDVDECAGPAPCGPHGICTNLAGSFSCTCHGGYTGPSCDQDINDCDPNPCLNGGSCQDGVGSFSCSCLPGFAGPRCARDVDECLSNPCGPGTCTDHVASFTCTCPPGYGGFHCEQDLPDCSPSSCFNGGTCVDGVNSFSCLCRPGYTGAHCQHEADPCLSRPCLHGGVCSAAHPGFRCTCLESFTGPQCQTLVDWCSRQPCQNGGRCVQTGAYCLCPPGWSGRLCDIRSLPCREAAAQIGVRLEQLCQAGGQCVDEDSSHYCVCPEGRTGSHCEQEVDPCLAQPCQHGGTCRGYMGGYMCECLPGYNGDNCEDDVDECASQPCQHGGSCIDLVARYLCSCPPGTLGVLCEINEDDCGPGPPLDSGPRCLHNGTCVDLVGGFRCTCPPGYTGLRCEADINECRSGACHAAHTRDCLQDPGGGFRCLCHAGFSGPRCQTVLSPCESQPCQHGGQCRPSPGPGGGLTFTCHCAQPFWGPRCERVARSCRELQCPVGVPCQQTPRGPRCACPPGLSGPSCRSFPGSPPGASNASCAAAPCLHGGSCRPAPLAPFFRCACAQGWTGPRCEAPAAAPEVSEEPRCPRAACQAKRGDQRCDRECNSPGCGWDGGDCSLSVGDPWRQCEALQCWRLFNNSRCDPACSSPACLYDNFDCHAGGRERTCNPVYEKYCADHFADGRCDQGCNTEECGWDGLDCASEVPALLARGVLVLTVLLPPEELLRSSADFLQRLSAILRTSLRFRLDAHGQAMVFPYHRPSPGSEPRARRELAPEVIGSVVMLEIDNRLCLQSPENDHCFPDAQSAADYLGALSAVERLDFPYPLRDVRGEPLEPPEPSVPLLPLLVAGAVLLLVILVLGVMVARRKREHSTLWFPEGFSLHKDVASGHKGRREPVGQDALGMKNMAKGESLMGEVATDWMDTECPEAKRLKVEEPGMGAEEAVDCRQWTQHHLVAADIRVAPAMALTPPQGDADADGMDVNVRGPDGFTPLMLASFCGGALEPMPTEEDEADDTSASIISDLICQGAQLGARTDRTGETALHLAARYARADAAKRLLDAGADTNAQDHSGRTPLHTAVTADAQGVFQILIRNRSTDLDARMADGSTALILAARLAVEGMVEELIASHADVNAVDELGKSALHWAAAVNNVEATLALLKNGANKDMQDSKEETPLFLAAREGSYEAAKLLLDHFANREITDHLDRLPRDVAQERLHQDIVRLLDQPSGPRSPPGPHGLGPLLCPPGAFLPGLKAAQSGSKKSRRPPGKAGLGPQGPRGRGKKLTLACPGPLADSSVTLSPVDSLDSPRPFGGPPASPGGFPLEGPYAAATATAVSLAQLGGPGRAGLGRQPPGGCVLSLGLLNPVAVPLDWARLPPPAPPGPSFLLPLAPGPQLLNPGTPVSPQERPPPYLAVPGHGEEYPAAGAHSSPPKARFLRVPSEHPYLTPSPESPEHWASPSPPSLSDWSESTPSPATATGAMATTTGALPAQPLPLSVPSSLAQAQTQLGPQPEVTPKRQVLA

[10] = small-molecule microarray binders of probe aEGFR, primary screen, biochemical, biotinylated probe, 635/667 nm fluorescence (AID 1097); details: higher = more signal;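 also: probe is a biotinylated anti-EGFR antibody binding compounds printed on slides; score combines fluorescence near 667 nm and signal to noise of each spot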
[11] = tested on: Plasmodium falciparum Sir2 (PF13_0152, Sir2A); assay: pfSir2 binders on small-molecule microarrays, primary screen, biochemical, small-molecule microarray, 635 nm fluorescence (AID 1098); details: small-molecule microarray binding, fluorescence 635 nm; higher = more signal;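 also: score merges spot fluorescence intensity with its signal-to-noise ratio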
[12] = small-molecule microarray binders of probe aDKK1, primary screen, biochemical, biotinylated probe, 635/667 nm fluorescence (AID 1099); details: higher = more signal;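 also: score merges 667nm spot fluorescence with signal to noise across triplicate slides; reference of the scale not given here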
[13] = small-molecule microarray binders of probe aCHRDL2, primary screen, biochemical, biotinylated probe, 635/667 nm fluorescence (AID 1100); details: higher = more signal
[14] = splicing luciferase reporter signal modulators, primary screen, spliceosome inhibition project, cell-based, HEK293, splice +/- reporter (AID 1101); details: luminescence, 24 h, higher = more signal, called active from +8 up or from −8 down;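 also: HEK293 cells carrying a splicing-competent luciferase reporter gene; test concentration not given here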
[15] = biological target: Fibroblast growth factor 10 (Homo sapiens) (UniProt O15520); assay: FGF10 binders on small-molecule microarrays, primary screen, biochemical, small-molecule microarray, 635 nm fluorescence (AID 1102); details: FGF10 binding, fluorescence 635 nm, higher = more signal
Sequence of Fibroblast growth factor 10 (Homo sapiens) (O15520 whole entry, looked up): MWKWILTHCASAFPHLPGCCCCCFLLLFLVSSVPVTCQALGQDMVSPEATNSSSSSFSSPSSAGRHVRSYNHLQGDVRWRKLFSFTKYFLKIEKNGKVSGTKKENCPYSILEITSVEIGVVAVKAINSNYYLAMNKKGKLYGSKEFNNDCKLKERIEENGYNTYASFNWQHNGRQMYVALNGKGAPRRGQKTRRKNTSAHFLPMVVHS

[16] = tested on: glycogen synthase kinase-3 (GSK3A per assay name; protocol says GSK3B); assay: GSK3 binders on small-molecule microarrays, primary screen, biochemical, small-molecule microarray, 635 nm fluorescence, GSK3A (AID 1103); details: small-molecule microarray binding, fluorescence 635 nm; higher = more signal; also: the record names both GSK3A and GSK3B
[17] = biological target: Epidermal growth factor receptor (Homo sapiens) (UniProt P00533); assay: EGFR binders on small-molecule microarrays, primary screen, biochemical, small-molecule microarray, 635 nm fluorescence (AID 1104); details: EGFR binding, higher = more signal;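 also: score merges 667 nm emission intensity with spot signal to noise over triplicate slides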
Sequence of Epidermal growth factor receptor (Homo sapiens) (P00533 whole entry, looked up): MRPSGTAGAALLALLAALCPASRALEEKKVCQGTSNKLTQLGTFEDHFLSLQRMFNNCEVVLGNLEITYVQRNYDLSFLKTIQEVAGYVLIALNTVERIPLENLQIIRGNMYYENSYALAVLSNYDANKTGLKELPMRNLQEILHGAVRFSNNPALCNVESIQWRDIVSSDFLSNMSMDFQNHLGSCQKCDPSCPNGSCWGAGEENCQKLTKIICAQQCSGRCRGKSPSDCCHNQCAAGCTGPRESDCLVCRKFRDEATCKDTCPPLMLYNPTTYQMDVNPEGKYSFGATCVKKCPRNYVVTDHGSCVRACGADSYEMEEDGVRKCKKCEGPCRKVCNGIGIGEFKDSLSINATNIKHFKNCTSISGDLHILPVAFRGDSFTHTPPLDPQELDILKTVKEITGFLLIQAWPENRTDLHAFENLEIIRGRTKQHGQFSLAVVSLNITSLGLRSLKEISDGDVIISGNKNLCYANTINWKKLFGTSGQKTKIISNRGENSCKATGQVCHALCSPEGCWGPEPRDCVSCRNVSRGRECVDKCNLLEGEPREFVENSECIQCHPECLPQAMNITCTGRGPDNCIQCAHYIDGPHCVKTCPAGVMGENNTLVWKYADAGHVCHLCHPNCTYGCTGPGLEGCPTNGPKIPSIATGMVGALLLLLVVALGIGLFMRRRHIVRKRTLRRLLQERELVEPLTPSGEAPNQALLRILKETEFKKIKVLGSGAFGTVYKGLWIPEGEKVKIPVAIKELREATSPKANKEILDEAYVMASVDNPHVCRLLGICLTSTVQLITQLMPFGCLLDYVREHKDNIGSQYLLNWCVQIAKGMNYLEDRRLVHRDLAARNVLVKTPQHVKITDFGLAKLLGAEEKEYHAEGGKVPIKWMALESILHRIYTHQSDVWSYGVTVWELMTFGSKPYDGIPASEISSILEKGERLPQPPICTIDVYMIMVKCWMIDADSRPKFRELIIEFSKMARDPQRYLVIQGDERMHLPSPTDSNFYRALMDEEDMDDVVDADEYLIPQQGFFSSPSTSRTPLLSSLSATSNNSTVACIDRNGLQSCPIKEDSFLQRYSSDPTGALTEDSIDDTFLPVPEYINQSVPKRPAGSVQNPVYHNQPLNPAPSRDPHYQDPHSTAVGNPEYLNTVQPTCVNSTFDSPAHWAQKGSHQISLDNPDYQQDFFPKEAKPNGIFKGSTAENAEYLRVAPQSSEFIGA

[18] = biological target: Follistatin-related protein 3 (Homo sapiens) (UniProt O95633); assay: FSTL3 binders on small-molecule microarrays, primary screen, biochemical, small-molecule microarray, 635 nm fluorescence (AID 1105); details: FSTL3 binding, higher = more signal;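 also: score merges emission near 667 nm and signal to noise per printed spot across three slides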
Sequence of Follistatin-related protein 3 (Homo sapiens) (O95633 whole entry, looked up): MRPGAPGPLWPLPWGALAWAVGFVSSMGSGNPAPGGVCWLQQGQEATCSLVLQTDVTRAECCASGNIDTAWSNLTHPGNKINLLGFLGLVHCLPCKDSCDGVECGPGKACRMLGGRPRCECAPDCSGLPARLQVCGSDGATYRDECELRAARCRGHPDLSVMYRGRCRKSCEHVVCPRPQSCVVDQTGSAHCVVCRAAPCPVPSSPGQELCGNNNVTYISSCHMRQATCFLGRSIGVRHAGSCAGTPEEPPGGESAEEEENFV

[19] = biological target: Dickkopf-related protein 1 (Homo sapiens) (UniProt O94907); assay: DKK1 binders on small-molecule microarrays, primary screen, biochemical, small-molecule microarray, 635 nm fluorescence scan (AID 1106); details: DKK1 binding, higher = more signal;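 also: score merges emission near 667 nm with signal to noise over three replicate slides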
Sequence of Dickkopf-related protein 1 (Homo sapiens) (O94907 whole entry, looked up): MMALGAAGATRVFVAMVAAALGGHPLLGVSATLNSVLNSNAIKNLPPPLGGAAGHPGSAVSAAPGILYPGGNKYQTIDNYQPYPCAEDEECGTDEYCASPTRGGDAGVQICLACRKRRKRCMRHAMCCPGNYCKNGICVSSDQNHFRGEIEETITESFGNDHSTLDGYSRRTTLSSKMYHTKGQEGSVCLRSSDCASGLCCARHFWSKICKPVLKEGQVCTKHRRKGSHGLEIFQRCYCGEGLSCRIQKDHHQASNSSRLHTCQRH

[20] = tested on: Inhibin beta A chain (activin A); assay: INHBA (activin A) binders on microarrays, primary screen, biochemical, small-molecule microarray, 635 nm fluorescence scan (AID 1107); details: small-molecule microarray binding, higher = more signal;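 also: mouse activin A protein probed at 4.33 µg/mL on printed slides; score merges bound-protein fluorescence near 667 nm with spot signal-to-noise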

Structure (SMILES) | composite z-score [1] | z-score [2] | z-score [3] | z-score [4] | composite z-score [5] | z-score [6] | composite z-score [7] | composite z-score [8] | composite z-score [9] | composite z-score [10] | composite z-score [11] | composite z-score [12] | composite z-score [13] | z-score [14] | composite z-score [15] | composite z-score [16] | composite z-score [17] | composite z-score [18] | composite z-score [19] | composite z-score [20]
CCCC=C(CCC)[C@@H](NC(=O)OCC(C)C)c1ccc(C(=O)OC)cc1 | 0.586 | -0.245 (inactive) | 0.354 (inactive) | -0.894 (inactive) | 0.893 | 0.0664 (inactive) | 0.0506 | 0.421 | 0.621 | -0.123 | 0.458 | -0.315 | -0.411 | -2.36 (inactive) | 0.674 | 0.788 | 0.471 | 0.414 | 0.85 | -0.155
CN1C(=O)C2C(C1=O)C1C=C(CCCO)C2C(C2CC2)N1Cc1cccc(OC(F)(F)F)c1 (stereo not given) | 1.34 | -1.07 (inactive) | -1.58 (inactive) | -1.15 (inactive) | 3.17 | 0.179 (inactive) | -0.224 | -0.0767 | 0.203 | -0.144 | 1.79 | -0.656 | 0.512 | -0.511 (inactive) | -0.268 | 0.393 | -0.783 | 0.0703 | -0.521 | 0.722
COc1cc(OC)c(C(O)C2C=CC3C(=O)N(c4ccccc4)C(=O)C3N2Nc2ccc(C(C)C)cc2)cc1Br (stereo not given) | 1.48 | -0.0401 (inactive) | 1.09 (inactive) | -0.323 (inactive) | 3.55 | 0.315 (inactive) | 0.136 | -0.276 | 1.05 | 0.582 | 0.891 | 0.671 | 0.605 | -0.603 (inactive) | 0.909 | 1.3 | 0.21 | 0.839 | 0.245 | 0.735
CCCCC(O)C1C=CC2C(=O)N(c3ccccc3)C(=O)C2N1Nc1ccc([N+](=O)[O-])cc1 (stereo not given) | 1.55 | -0.676 (inactive) | 0.429 (inactive) | 0.154 (inactive) | 3.68 | 0.916 (inactive) | -0.144 | 0.146 | 1.11 | -0.0828 | 1.2 | 0.379 | 0.21 | -0.846 (inactive) | 0.435 | 1.32 | 0.0456 | 1.3 | -0.105 | 0.329
CC1CC/C=C\[C@H]2OC34C=CCN(Cc5ccccc5)C(=O)[C@H]3N(CCCCCCO)C(=O)[C@@H]4C2C(=O)O1 (stereo not given in full) | 0.661 | -0.617 (inactive) | -0.623 (inactive) | -0.482 (inactive) | 2.31 | 0.246 (inactive) | -0.163 | -1.78 | -0.397 | -0.0773 | 0.954 | -0.0995 | 0.705 | 0.0368 (inactive) | -0.965 | -0.587 | -1.28 | -1.01 | -1.49 | 0.0203
